From the supplement of paper PMC6555819

How the values were obtained:
Test in all cases: PBM binding z-score (relative to random genomic background probes); higher = stronger binding; sequences stand for … in GC…GCGATTGACAGCGTAGAATGAAGG
[1] = system: FXR:RXRa (NR concentration 270 nM, RXRa partner concentration 90 nM)
In short: (§1)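 Custom Agilent 4×180K protein-binding microarrays carried double-stranded probes, each with a 34-nt variable region. These regions held direct-repeat seeds, single-nucleotide variants, half-site ablations and random human genomic background sequences. Ligand-free nuclear receptor dimers were incubated on the arrays for 1 h, antibodies against each partner (one per run) detected binding, and scanned fluorescence was regression-normalized. Binding z-scores take the random background probes as reference.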

[2] = system: LXRa:RXRa (NR concentration 270 nM, RXRa partner concentration 90 nM)
In short: as §1

[3] = system: LXRa homodimer (NR concentration 270 nM)
In short: as §1

[4] = system: LXRb:RXRa (NR concentration 270 nM, RXRa partner concentration 90 nM)
In short: as §1

[5] = system: LXRb homodimer (NR concentration 270 nM)
In short: as §1

[6] = system: PPARa:RXRa (NR concentration 270 nM, RXRa partner concentration 90 nM)
In short: as §1

[7] = system: PPARg:RXRa (NR concentration 180 nM, RXRa partner concentration 90 nM)
In short: as §1

[8] = system: PPARg:RXRa 270nM:90nM, anti-RXR (NR concentration 270 nM, RXRa partner concentration 90 nM)
In short: as §1

[9] = system: PPARg:RXRa 30nM:10nM, anti-RXR (NR concentration 30 nM, RXRa partner concentration 10 nM)
In short: as §1

[10] = system: PPARg:RXRa 90nM:30nM, anti-RXR (NR concentration 90 nM, RXRa partner concentration 30 nM)
In short: as §1

[11] = system: PPARg:RXRa DBDmut IVT, anti-RXR (DBD mutation: RXRa K156A/R161A, NR concentration 270 nM, RXRa partner concentration 90 nM)
In short: as §1

[12] = system: PPARg:RXRa IVT, anti-PPARg (NR concentration 270 nM, RXRa partner concentration 90 nM)
In short: as §1

[13] = system: PPARg DBDmut:RXRa IVT, anti-PPARg (DBD mutation: PPARg1 K132A/R137A, NR concentration 270 nM, RXRa partner concentration 90 nM)
In short: as §1

[14] = system: PPARg DBDmut IVT, anti-PPARg (DBD mutation: PPARg1 K132A/R137A, NR concentration 270 nM)
In short: as §1

[15] = system: PPARg homodimer (NR concentration 180 nM)
In short: as §1

[16] = system: PXR:RXRa (NR concentration 270 nM, RXRa partner concentration 90 nM)
In short: as §1

[17] = system: PXR homodimer (NR concentration 270 nM)
In short: as §1

[18] = system: RARa:RXR (NR concentration 270 nM, RXRa partner concentration 90 nM)
In short: as §1

[19] = system: RARa homodimer (NR concentration 270 nM)
In short: as §1

[20] = system: RARb:RXRa (NR concentration 270 nM, RXRa partner concentration 90 nM)
In short: as §1

Row | Sequence | PBM binding z-score [1] | PBM binding z-score [2] | PBM binding z-score [3] | PBM binding z-score [4] | PBM binding z-score [5] | PBM binding z-score [6] | PBM binding z-score [7] | PBM binding z-score [8] | PBM binding z-score [9] | PBM binding z-score [10] | PBM binding z-score [11] | PBM binding z-score [12] | PBM binding z-score [13] | PBM binding z-score [14] | PBM binding z-score [15] | PBM binding z-score [16] | PBM binding z-score [17] | PBM binding z-score [18] | PBM binding z-score [19] | PBM binding z-score [20]
1 | TCTTGTAGATCAGCAGGATAAGAAAGCTGGCCAA | -0.292 | -0.433 | -0.526 | -0.411 | -0.635 | 0.0173 | -0.182 | 1.01 | 2.37 | 1.45 | 1.55 | 0.124 | 0.2 | -0.242 | -1.15 | -0.413 | -0.584 | -0.151 | -0.239 | -0.505
2 | AGTCAAAGTTCATCTAGGTGACGTAAGATATGCT | 6.84 | 5.85 | 5.06 | 3.69 | 1.52 | 4.98 | 7.01 | 6.36 | 3.53 | 5.48 | 1.67 | 4.74 | 1.64 | 1.41 | 3.65 | 4.98 | 6.85 | 3.75 | 1.44 | 4.8
3 | GTACCAAGGTGAATAGGTCGATGATGAGTAGGCG | 0.682 | 0.499 | -0.251 | 0.484 | -0.293 | 1.89 | 1.69 | 1.53 | 0.803 | 1.28 | 1.55 | 2.61 | 0.551 | -0.172 | 1.08 | 0.477 | 0.109 | 1.13 | 0.983 | 2.01
4 | GCAGACAGGTGAAACGCTGGTAACTCAGGGTGGC | -0.319 | 0.0267 | -0.492 | -0.149 | -1.44 | 0.737 | 0.389 | 0.0806 | -0.77 | -0.171 | 0.871 | 0.415 | -0.505 | -0.62 | -1.22 | -0.38 | -0.927 | 0.0217 | -0.662 | 0.668
5 | ACAGACAGGTGATGAAGGTAACCCAGGCTATCAT | -0.0743 | -0.103 | -0.116 | -0.241 | -0.475 | 0.302 | 0.814 | 0.0501 | 0.126 | -0.204 | -0.12 | 0.789 | 0.463 | 0.0514 | 0.225 | -0.103 | -0.0491 | 0.412 | -0.333 | 0.413
6 | GGAACGAGGACAAAGTTGATAGCATCTGTCGACG | -0.0589 | -0.208 | -0.722 | -0.455 | -0.842 | 2.4 | 4.11 | 5.44 | 3.91 | 5.14 | 1.35 | 1.44 | -0.283 | -0.95 | -0.0718 | -0.043 | -0.312 | 0.0802 | 0.0714 | 0.942
7 | CCTACTGGGCCAAGATCATTGATCAGTCAAAGCA | -0.667 | -0.791 | -0.405 | -0.59 | -1.07 | 0.131 | 0.378 | 0.483 | -0.171 | 0.221 | 3.49 | 2.81 | -0.235 | -0.518 | -0.385 | -0.498 | -0.795 | -0.319 | -0.424 | -0.341
8 | GGAACGAGGGTAAGTTGATAGCAGAGTTTGATGG | -0.0165 | -0.0993 | -0.232 | -0.276 | -0.358 | 0.189 | 0.422 | 0.00426 | -0.0948 | -0.0902 | 1.59 | 0.763 | 0.619 | 0.0122 | 0.193 | 0.0431 | 0.405 | -0.00911 | 0.262 | 0.727
9 | TCTGCTAGGTCAGTTGGTCGGCTAACGAGCTGCC | 0.77 | 0.605 | -0.503 | 0.189 | 0.554 | 1.17 | -0.329 | 1.54 | 1.35 | 1.7 | 2.4 | 2.52 | -0.323 | 0.245 | -0.547 | -0.0242 | -0.996 | 0.254 | -0.776 | 3.2
10 | CAAACTAGGTCACGAAAGGCCAAAGTCGAATGAC | 5.15 | 6.02 | 1.03 | 4.03 | 0.629 | 5.58 | 9.27 | 7.42 | 5.71 | 7.41 | 8.35 | 9.09 | 5.28 | 3.96 | 2.99 | 4.77 | 0.402 | 3.68 | 0.983 | 4.56
11 | TTACCAAGGTGAGCTGAGGTCGGTGATCCAACTC | 0.603 | 0.222 | -0.197 | 0.0956 | -1.13 | 1.07 | 0.209 | 0.517 | -0.0845 | 0.37 | 0.759 | 1.6 | -0.343 | -0.369 | -0.703 | 2.47 | -0.308 | 1.19 | -0.395 | 1.52
12 | TAGCCCAGGTCATTGGGCCAGTATAGTACGCATC | 4.84 | 3.77 | 0.677 | 2.25 | -0.127 | 4.22 | 3.72 | 3.93 | 0.844 | 2.6 | 1.36 | 3.68 | -0.318 | -0.214 | 1.51 | 2.71 | 0.0159 | 3.06 | -0.165 | 3.71
13 | CCTCGGAGGACAACAGAAGGTCAGAGCTGCCAGA | 0.854 | 1.74 | 0.922 | 1.14 | -0.67 | 1.78 | 0.435 | 0.249 | -0.533 | -0.218 | 0.129 | 0.0477 | -0.565 | -1.32 | 1.42 | 1.43 | -0.04 | 1.95 | 0.344 | 3.02
14 | CCTTCCGGGTCAAGGTTATAGCACGGGTGGTACG | 5.06 | 3.34 | 0.142 | 2.85 | 0.13 | 4.95 | 5.1 | 5.24 | 2.15 | 4.32 | 2.99 | 4.69 | 0.688 | 0.0375 | 2.1 | 3.7 | 0.341 | 4.25 | 0.928 | 4.1
15 | CCTACTGGGCCAAAAAGGTCATAGATGCCGATAA | 3.54 | 4.14 | 2.44 | 4.1 | -0.00458 | 5.14 | 3.89 | 4.29 | 1.84 | 3.55 | 3.18 | 4.3 | 0.551 | -0.44 | 3.27 | 4.51 | 1.73 | 5.33 | 1.49 | 3.98
